RGS4 inh: inhibitors of human regulator of G protein signaling 4; Transcreener GDP fluorescence polarization, RGS4-accelerated GTP hydrolysis; P49798; Potency, µM (series often up to 114 µM), without a hit: top-dose activity change, negative = inhibition, hits mostly inhibitors; hit rate 0.039% among 390,000; further: on the % scale 0 is the no-effect control and ±100 the full control effect; nearly all actives have a fitted effect of over 75% in size
Target sequence (P49798 whole entry, looked up): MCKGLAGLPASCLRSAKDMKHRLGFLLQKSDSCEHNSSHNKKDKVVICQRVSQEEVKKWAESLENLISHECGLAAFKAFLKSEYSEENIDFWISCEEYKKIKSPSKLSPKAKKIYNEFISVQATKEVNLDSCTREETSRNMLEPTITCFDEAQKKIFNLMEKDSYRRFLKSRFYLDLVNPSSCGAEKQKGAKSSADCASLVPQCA
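MLSMR compounds (23 nl, pin-transferred) preincubated 10 min at room temperature with a 500nM (2x) first reagent, then RGS4 at 900nM (2x) plus Transcreener GDP mix added; fluorescence polarization (620/688 nm) read before and after 90 min at 30 °C.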
TSG101-PTAP inh: blocks PTAP/TSG101 interaction to inhibit HIV-1 budding; Q99816; Fluorescence polarization, FITC-PTAP peptide / Tsg101 binding; AID 493005; 340,000 tested, under 10 active; Potency, µM (series often up to 115 µM), inactives show at the top dose activity change, negative = inhibition, actives largely listed as inhibitors; active means well fitted inhibition curve with a large enough effect in the main read-out, with a control signal flat, not every such curve was filed as active; inconclusive means small, poorly fitted or top-dose-only effect, or effect the other way, or a change in a side signal; inactive means no such curve, though single readings can be large or run the other way; further: % of control where 0% means no effect
Target sequence (Q99816 whole entry, looked up): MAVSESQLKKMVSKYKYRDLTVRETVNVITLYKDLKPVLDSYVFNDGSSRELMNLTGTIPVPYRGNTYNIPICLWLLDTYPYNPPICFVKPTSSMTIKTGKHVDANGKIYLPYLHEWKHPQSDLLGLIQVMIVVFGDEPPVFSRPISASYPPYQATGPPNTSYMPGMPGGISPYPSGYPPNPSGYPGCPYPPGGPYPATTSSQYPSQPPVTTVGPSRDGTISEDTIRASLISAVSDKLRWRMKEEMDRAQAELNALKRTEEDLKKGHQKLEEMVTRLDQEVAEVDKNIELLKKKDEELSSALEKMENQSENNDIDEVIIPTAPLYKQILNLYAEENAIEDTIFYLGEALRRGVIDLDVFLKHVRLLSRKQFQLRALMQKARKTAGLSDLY
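Steps: Tsg101 binding domain dispensed (10 uM final), compounds pinned in DMSO, FITC-labeled PTAP-motif peptide added (50 nM final); after 20 min binding at room temperature, polarization measured.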
KB-V1 MDR tox: KB-V1 MDR subline cytotoxicity | AID 1347076 | Potency, µM (doses to about 46.1 µM), usual class: cytotoxic | hit rate 3.4% among 400,000 | KB-V1 MDR cells viability, CellTiter-Glo, 72 h; further: on the % scale 0 is the no-effect control and ±100 the full control effect; nearly all actives have a fitted effect of over 60% in size
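Cytotoxicity via CellTiter-Glo luminescence after 72 h compound exposure at 37 degrees C. Cells: drug-selected KB-V1 line, DMEM phenol-red free plus 10% FBS. Compounds tested at multiple concentrations; normalized data fitted to concentration-effect curves.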
MCF10A rereplic: induces DNA re-replication in MCF 10a normal breast cells | Potency, µM (highest dose often 46.1 µM), for inactives: at the top dose activity, positive = re-replication, actives largely listed as activators | hit rate 2.9% among 350,000 | MCF 10A DNA re-replication, Hoechst nuclear intensity, 48 h | AID 624296; further: % of control where 0% means no effect; nearly all actives have a fitted effect of over 50% in size
KB-3-1 cytotox: KB-3-1 parental cell cytotoxicity; KB-3-1 viability, CellTiter-Glo ATP luminescence, 72 h; Potency, µM (top dose mostly 46.1 µM), usual class: cytotoxic; hit rate 1.4% among 400,000; further: on the % scale 0 is the no-effect control and ±100 the full control effect; nearly all actives have a fitted effect of over 60% in size
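Here the drug-naive KB-3-1 line serves as comparator for MDR sub-line selectivity; cells received compound titrations, 72 h at 37 °C, then CellTiter-Glo readout.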
SW480 rerep: induces DNA re-replication in SW480 colon adenocarcinoma cells | hit rate 1.8% among 340,000 | Potency, µM (series often up to 46.1 µM), without a hit: at the highest dose re-replication activation, most hits filed as activators | AID 624297 | SW480 DNA re-replication, Hoechst DNA content imaging, 48 h; further: % of control where 0% means no effect; nearly all actives have a fitted effect of over 55% in size
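Image-based read-out: total Hoechst fluorescence of nuclei (405 nm excitation, 500-530 nm emission), with hits raising the fraction of high-intensity nuclei. SW480 colon cells incubated 48 hr with compounds at 37 C.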
Numbers without * were called inactive; i = inactive; u = inconclusive; x = no result shown. Only some compounds are listed: those with a hit (about 6.6% of all), similar ones and a draw of the others. Unless noted, the call rests on the fitted dose curve; in most records, active means well fitted curve in the direction sought with a large enough effect; inconclusive means small, poorly fitted or top-dose-only effect, or another doubt; inactive means no such curve, though single readings can be large; an effect the other way counts as inactive or inconclusive. Potency means the concentration at half of the fitted maximal effect.

SMILES	RGS4 inh	TSG101-PTAP inh	KB-V1 MDR tox	MCF10A rereplic	KB-3-1 cytotox	SW480 rerep
COc1cc(CN(C(=S)NCC(=O)NC2CCCC2)C2CCCC2)cc(OC)c1OC	-10%	-4%	13µM*	-6%	i	u
O=S(=O)(Nc1ccc(-c2ccc(N3CCCCCC3)nn2)cc1)c1ccc(C(F)(F)F)cc1	13%	x	u	x	i	x
COCC(=O)Nc1nc2ccccc2s1	8%	-3%	i	-5%	i	1%
COc1ccc2oc(=O)cc(CN3CCN(c4ccccc4OC)CC3)c2c1	-33%	x	x	x	x	x
O=C1N/C(=N\N=C\c2ccc3ncccc3c2)SC1Cc1ccc(SC(F)F)cc1 (configuration not stated)	-6%	-4%	u	16µM*	i	u
N=C(N)n1cccn1	x	x	x	12%	x	-3%
Cc1ccc(N(Cc2cccs2)C(=O)c2ccc(OC(C)C)cc2)cc1	29%	x	x	x	x	x
Cc1cc2c(c(C)c1Cl)C(c1ccc3c(c1)OCO3)CC(O)(c1ccccc1)O2 (configuration not stated)	-4%	x	x	x	x	x
CCOC(=O)c1c(NC(=O)Nc2ccc(F)cc2)sc(C(=O)N(C)C)c1C	26%	x	i	x	i	x
CN1c2ccccc2C(O)=C(C(=S)Nc2ccc(F)c(Cl)c2)S1(=O)=O	-33%	-8%	16µM*	u	16µM*	2%
COc1ccc(/C=N\Nc2ccc([N+](=O)[O-])cc2[N+](=O)[O-])c(C(=O)O)c1OC	-33%	-5%	i	-3%	i	8%
CCN1C(=O)/C(=C2/Sc3ccccc3N2CC)S/C1=N\c1ncn[nH]1	-38%	u	23µM*	u	i	24%
COc1cccc(NS(=O)(=O)c2cc(-c3cnc(C4CC4)o3)ccc2C)c1	-8%	x	7.3µM*	x	4.1µM*	x
COc1cc(NC(=O)c2cc(Br)cc(C)c2OC)ccc1NC(=O)C(C)C	-8%	-2%	i	4%	i	4%
CN1CCc2c(sc(NC(=O)c3ccc(S(=O)(=O)N4CCCCCC4)cc3)c2C(N)=O)C1	u	13%	21µM*	16µM*	i	17%
COc1ccc(C2c3[nH]c4ccccc4c3C[C@H]3C(=O)N(C4CCN(Cc5ccccc5)CC4)CC(=O)N23)cc1OC (some centres not stated)	-31%	0%	i	u	u	18µM*
O=C(Nc1ccc2c(c1)Cc1ccccc1-2)c1ccncc1	-13%	-9%	i	u	i	-3%
COc1cccc(/C=N/NC(=O)c2ccncc2)c1OC(=O)c1ccc(Br)cc1	1%	-16%	i	15µM*	i	26%
O=C(NN1C(=O)/C(=C\c2cccnc2)SC1=S)C(c1ccccc1)c1ccccc1	-6%	-3%	i	15µM*	i	-4%
CCCCNc1nc(N)nc(-c2cc(Cl)ccc2O)n1	-21%	-4%	12µM*	21µM*	u	u
c1nc(NCCCN2CCCCC2)c2cc(-c3ccc4c(c3)OCO4)ccc2n1	x	x	i	x	u	x
CC1CC(C)CN(C(=O)c2ccc3c(=O)n(Cc4ccc5c(c4)OCO5)c(=S)[nH]c3c2)C1 (configuration not stated)	-23%	-5%	15µM*	10%	i	22%
FC(F)Oc1ccc(-n2cc(-c3ccccc3)[n+]3c2CCCCC3)cc1	24%	1%	i	-2%	23µM*	-11%
COc1ccc(NC(=O)CSCC(=O)N(C)Cc2ccc3c(c2)OCCO3)cc1	26%	2%	15µM*	3%	i	1%
CCCCNc1c(-c2ccc(OC)c(SC(C)CC)c2)nc2cc(C)ccn12 (configuration not stated)	-5%	-2%	i	21µM*	u	u
SMILES	RGS4 inh	TSG101-PTAP inh	KB-V1 MDR tox	MCF10A rereplic	KB-3-1 cytotox	SW480 rerep
NC(=O)c1ccc(NC(=O)C2CCN(S(=O)(=O)Cc3ccccc3)CC2)cc1	27%	x	i	x	i	x
O=C(Nc1cccc(F)c1)C1CCN(c2nc3ccccc3[nH]2)CC1	-17%	x	i	x	i	x
c1ccc2sc(Sc3ncnc4sccc34)nc2c1	-18%	-5%	i	21µM*	i	u
O=C(CSc1ncc(-c2ccccc2)[nH]1)Nc1ccc(Cl)cc1	-11%	x	i	x	i	x
Cc1ccc(S(=O)(=O)N2CCN(c3nc(-c4ncccn4)nc4ccccc34)CC2)cc1	4%	x	x	x	x	x
O=C(CCOc1ccccc1)N1CCN(S(=O)(=O)c2ccccc2F)CC1	17%	-2%	21µM*	3%	i	3%
Cc1cccc(OC(=O)c2cc(-c3ccc4c(c3)OCCO4)on2)c1	11%	x	i	x	i	x
CCCc1cc(C(=O)N2CCCC(C(=O)c3cccc4ccccc34)C2)n(C)n1 (configuration not stated)	11%	-7%	u	5%	i	-6%
Cc1cc(C)cc(NC(=O)c2ccc3c(O)c(S(=O)(=O)c4ccccc4)c(=O)[nH]c3c2)c1	1%	x	i	x	i	x
COc1ccc(-n2c(N)c(C(=O)NCc3ccco3)c3nc4ccccc4nc32)cc1	-14%	-8%	i	4%	i	-4%
CCCNC(=O)c1ccc(C2SCC(=O)N2Cc2ccccc2)cc1 (configuration not stated)	-18%	-2%	i	22%	i	3%
Cc1ccc(-c2nc(NC(=O)c3nn(C)cc3[N+](=O)[O-])sc2C)cc1	11%	-5%	u	u	4.6µM*	1%
Cc1c(Cl)cccc1-n1ncc(C(=O)NC2CCCC2)c1C1CCN(C(=O)OC(C)(C)C)CC1	-2%	x	i	x	i	x
O=C(C(Br)=Cc1ccccc1)c1ccccc1	u	-2%	x	16µM*	x	2.9µM*
CC(=O)c1nn(-c2ccc(OC(F)(F)F)cc2)nc1Nc1ccc(Cl)cc1	3%	x	x	x	x	x
N#Cc1ccc(CN2CCN(C(=O)Cn3nc(C(N)=O)c4ccccc4c3=O)CC2)cc1	-31%	5%	i	4%	i	21µM*
O=C(Nc1cccc(C(=O)O)c1)/C(=C\c1ccc2c(c1)OCO2)NC(=O)c1ccco1	14%	-2%	i	0.58µM*	i	-18%
CCCCN(CC)CCCNC(=O)c1cc2c(=O)[nH]c3ccccc3c2n1C	-36%	x	i	x	i	x
